Assay outcomes deposited in PubChem BioAssay by ICCB-Longwood Screening Facility, Harvard Medical School.
This is a sample that favours compounds with a hit; in the whole collection about 1.4% have one here.
Mtb MbtI inh – inhibitors of Mycobacterium tuberculosis siderophore enzyme MbtI. purified MbtI enzyme, fluorescence intensity read-out. inhibition, % (test concentration not listed). actives 0.89% (n = 100,000); in the data active means inhibition mostly above about 56%, no sharp cut-off; inactive means mostly below about 77%
Target sequence (P9WFX0 whole entry, looked up): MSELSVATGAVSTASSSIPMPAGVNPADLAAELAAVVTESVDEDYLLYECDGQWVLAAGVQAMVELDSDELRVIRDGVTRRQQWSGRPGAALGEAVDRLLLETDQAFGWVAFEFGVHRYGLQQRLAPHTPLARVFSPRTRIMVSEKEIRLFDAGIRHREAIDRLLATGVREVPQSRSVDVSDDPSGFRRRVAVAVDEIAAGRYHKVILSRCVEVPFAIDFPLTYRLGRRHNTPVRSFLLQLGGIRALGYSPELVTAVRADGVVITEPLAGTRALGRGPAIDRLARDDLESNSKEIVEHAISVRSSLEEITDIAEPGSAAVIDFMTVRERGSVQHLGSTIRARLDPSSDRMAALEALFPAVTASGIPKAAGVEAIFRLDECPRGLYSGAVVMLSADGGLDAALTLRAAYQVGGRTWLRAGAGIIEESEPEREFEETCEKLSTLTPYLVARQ
MenB inh – inhibitors of Mycobacterium tuberculosis MenB enzyme | P9WNP5 | MenB enzyme assay, absorbance read-out | inhibition, % (no concentration beside the values) | actives 0.43% (n = 100,000); in the data active means inhibition above about 21%, passing the limit was not always enough
Polio RdRp inh – inhibitors of poliovirus RNA polymerase binding and polymerization. poliovirus polymerase elongation, fluorescence polarization; active compounds read low. % elongation, % (compound at 16.7 µg/mL). actives 0.66% (n = 150,000). AID 588519. P03300; in the data active means % elongation below about 90%
Numbers stand for hits; – = inactive; · = no result given; ! = a repeat was not active.

SMILES	Mtb MbtI inh	MenB inh	Polio RdRp inh
Nn1c(SCC(=O)NCc2ccc3c(c2)OCO3)nncc1=O	–	–	–
Cc1cc(C(=O)NC2CCCCCC2)no1	–	–	–
CCCc1cc2ccccc2o1	–	32	–
COc1ccc(C(=O)Nc2ccccc2C(=O)NC(C(=O)NCc2ccco2)C(C)C)cc1 (configuration not stated)	–	30	–
COC(=O)c1c(O)cc(=O)[nH]c1N	–	–	–
CN1C(=O)Cc2ccccc2C1=O	–	–	38
COc1cc2cc3c4cc(OC)c(OC)cc4cc[n+]3c(C)c2cc1OC	–	–	88.0
O=C(Nc1ccccc1)Nc1nnc(C(F)(F)F)s1	–	–	–
CN(C)C(CNC(=O)c1ccccn1)c1ccco1 (configuration not stated)	–	–	–
CSc1ccccc1C(=O)O	–	·	–
S=c1nc(Cc2ccccc2)[nH][nH]1	·	–	–
CC(CC(=O)NCCN1C(=O)S/C(=C\c2cccs2)C1=O)n1ccnc1 (configuration not stated)	–	–	–
Cc1ccc(Cn2ncc3ccccc32)cc1	–	–	–
CC1(C)CC(=O)C2=C(C1)N=C1c3ccccc3C(=O)C1C2c1ccc(O)c(O)c1 (configuration not stated)	85	·	·
COc1ccccc1CC(=O)Nc1cccc(C)n1	–	40	–
N#C/C(=C\C=C\c1ccco1)C(=O)Nc1cccc(Br)c1	–	–	–
CC(C)n1c(C(O)c2ccc(N(C)C)cc2)nc2ccccc21 (configuration not stated)	–	–	–
O=C1/C(=C/c2ccccc2F)Cc2ccccc21	–	–	–
CC1(C)C=C(c2c[nH]c(C3=CC(C)(C)NC(C)(C)C3)c2)CC(C)(C)N1	·	–	–
O=C(COC(=O)c1nc(Cl)ccc1Cl)c1ccc2[nH]c(=O)[nH]c2c1	–	–	38
Cc1ccc(S(=O)Cc2ccc(C(=O)NC3CCCC(C)C3C)o2)cc1 (configuration not stated)	–	–	–
O=C1NC(=Nc2ccc(F)cc2)CS1	78	–	–
S=c1[nH]nc(Cc2cccc3ccccc23)n1/N=C/c1ccco1	64.8	–	–
CC(C)n1c(=S)[nH]c2ccccc21	–	–	–
c1ccc(CCNc2nc3ccccc3s2)cc1	–	·	–
SMILES	Mtb MbtI inh	MenB inh	Polio RdRp inh
CCCCn1c(=O)c(C#N)cc2c(=O)n3ccccc3nc21	–	–	–
CC(C)Cn1cc(NC(=O)Nc2cccnc2)c2ccccc2c1=O	–	–	–
CCOC(=O)N1CCC(NC(=O)/C=C/C(=O)O)CC1	–	–	–
O=C(CSc1ccc(Cl)cc1)c1ccco1	61	·	–
COC(=O)c1cc(=O)[nH]c(=S)[nH]1	87.7	–	81.0
CC1Sc2ccc(C(=O)NCc3ccccn3)cc2NC1=O (configuration not stated)	86.8	–	87.0
NC(=S)Nc1ccc(S(N)(=O)=O)cc1	·	–	–
CCN(CC)S(=O)(=O)c1ccc2nc(NC(=O)c3cc(OC)c(OC)c(OC)c3)sc2c1	–	–	–
CCCn1nc(C(=O)N/N=C/c2ccc(O)cc2)c2ccccc2c1=O	–	–	–
Cc1ccc(/C=C2\C(=O)ON=C2c2ccccc2)o1	–	–	–
O=C(NCc1ccco1)C1CCCN1S(=O)(=O)c1ccc(-c2ccc(=O)[nH]n2)s1 (configuration not stated)	–	–	–
OC(COc1ccc2ccccc2c1)Cn1ccnc1 (configuration not stated)	–	–	–
O=C1NC(=O)NC(=C/C=C/c2ccc(-c3ccc(Cl)cc3Cl)o2)N1	57.2	–	–
Cc1ccc(Cl)cc1NC(=O)C1=NCCN1	–	–	73
Cc1nc(SCC(=O)OCN2C(=O)c3ccccc3C2=O)n[nH]1	–	–	–
CC1CCN(C(=O)/C=C\c2ccccc2)CC1	·	–	–
COC(=O)c1ccccc1NC(=O)N1CCCc2cc(C)ccc21	–	–	–
CC1(C)CC(=O)C2=C(C1)Nc1ccc3ncccc3c1C2c1ccc(O)c(O)c1 (configuration not stated)	–	–	–
N#Cc1ccc(NC(=O)CSC2=Nc3ccccc3C3CC=NN23)cc1Cl (configuration not stated)	–	–	·
CCCCN(C)C(=O)CCC(=O)NNc1nc2ccccc2c2nc(C)nn12	·	·	81.0
Fc1cccc(Nc2nc(-c3ccccc3)no2)c1	–	–	–
S=c1sc2ccccc2n1CN1CCOCC1	89.9	–	–
Cc1cc(C(=O)OCC(=O)N2c3ccccc3Sc3ccccc32)no1	–	–	–
CC(=O)Nc1sc2c(c1CN(C)C)CCCC2	–	–	–
Cn1c(N)c(C#N)c2c(c1=S)CCCC2	–	–	88
SMILES	Mtb MbtI inh	MenB inh	Polio RdRp inh
O=C(CCCn1sc2ccccc2c1=O)NCCC1=CCCCC1	94	–	–
CC(=O)c1ccc(N2CCN(C(=O)Nc3cn(CC(C)C)c(=O)c4ccccc34)CC2)cc1	·	·	76.0
FC(F)(F)c1n[nH]c(=S)n1/N=C/c1c[nH]c2ccccc12	·	–	–
CC(C)NC(=O)C1CN(S(=O)(=O)c2ccccc2)CCN1S(=O)(=O)c1ccccc1 (configuration not stated)	·	–	–
CCn1c(N)c(C(=O)COC(=O)CC2Sc3ccccc3NC2=O)c(=O)[nH]c1=O (configuration not stated)	–	–	–
O=C(CSc1nc2ccccc2c(=O)n1Cc1ccco1)N(c1ccccc1)c1ccccc1	–	–	–
O=C1CSC(=S)N1/N=C/c1cccnc1	–	–	–
CCOC(=O)C1=C(C)OC2(O)c3ccccc3C(=O)C12O (configuration not stated)	–	–	56
CC1(C)CC(=O)NC(=Nc2ccc(Br)cc2)C(=O)C1	·	–	–
COC1=CC(=O)c2ccccc2C1=O	–	–	85
CC1Sc2nnc(C(C)(C)C)n2N=C1c1ccc(Cl)cc1 (configuration not stated)	–	–	76
CSc1nsc(SC)c1NC(=O)OCC1CCCO1 (configuration not stated)	·	–	88
COc1cccc(NC(=O)Nc2cn(C)c(=O)c3ccccc23)c1	–	–	85
COc1ccc(C2=NN(CC(=O)NCc3ccc4c(c3)OCO4)C(=O)CC2)cc1	–	–	–
O=C(Sc1nc2ccccc2o1)c1ccccc1	95.2	–	–
Cc1occc1C(=O)N(Cc1ccccc1)Cc1ccccc1	–	·	·
CSc1ncc2c(=O)n(Cc3ccccc3)ccc2n1	–	–	–
CCn1cc(S(=O)(=O)c2cccc(Cl)c2)c(=O)c2cc(F)c(N3CCN(C)CC3)cc21	·	·	–
CN(C)S(=O)(=O)c1ccc2oc(SCC(=O)O)nc2c1	–	–	–
CCOc1ccc(CCNC(=O)c2cn(CC)c3ccc(S(=O)(=O)N4CCc5ccccc5C4)cc3c2=O)cc1OCC	·	·	–
Cn1cc(NC(=O)N2CCCCC2)c2ccccc2c1=O	–	–	–
C=CCN1C(=O)NC(=O)/C(=C\c2ccc(O)c(O)c2)C1=O	–	–	–
CCOC(=O)/C(C#N)=C/NC1CCN(Cc2ccccc2)CC1	–	–	–
O=C1C2SCCN2C(=S)N1c1cccc(C(F)(F)F)c1 (configuration not stated)	70.5	–	–
CSc1nn(C)c2cnn(C)c(=O)c12	–	–	55.0
SMILES	Mtb MbtI inh	MenB inh	Polio RdRp inh
Cc1onc(C(C)C)c1C(=O)O	–	–	–
O=C(O)CCN1CCCC1	–	–	–
O=C1Cc2ccccc2C(=O)N1CCc1ccccc1	–	–	–
O=C(CCCn1c(=O)c2ccc(Cl)cc2n(CC(=O)c2cccc(Br)c2)c1=O)NCc1ccco1	–	–	–
O=C(CCSCc1ccc(Cl)cc1)Nc1cccnc1	–	·	–
COc1cccc(N2CCN(C(=O)CCc3c(C)nc4c(c3C)c(=O)n(C)c(=O)n4C)CC2)c1	·	·	–
CC(NC(=O)c1ccc(-c2ccccc2)cc1)C(=O)O (configuration not stated)	–	29	–
